This excerpt belongs to a sample that is enriched for the strongest signals.
B1: CC1G-10077 (Coprinopsis cinerea), A8NDT7 (protein)
chain: MALNEGVYWIRNSRFTNKVLDLDAANVAKGTSILDFNEHGTFNENHNQLWIVERFQSRDTYLIRSVHSNLVLDLSQGLSANGTPILCWTQHGGTNQQWRIEWVKDDNKTPLYRIVSVATGTAISHNEDDSSAYTVAWSVDDGPKQLWSFDPFVTPLLYRLRVKSTSRVLDLAAASADNGTLALAWEQHTAITKRNQLWWLPYRSGAEEYTIQCLETSTVADLSGGNSGNGTPIYGWQSHGGRNQQWKFEPTSDSGDYYHIKNVEGGSVMDAYMNDSQKRVGGWSNNGGDNQKWLLDPLPSPGPGWVLIQNGGTGKFLCSTPSGDIGTADGPETVYDYSVQWRFIQREYTGVYHVVNRATGAYLRQIGTSMPSIGLAEENDDELKDWWMLETYDNSEIGLASIISRWTGNVLDHYGGVSVQALDNNTENSYRSWAIIPARDWLTSFSLVNGQGGLCLAAQYAREETRLSTTANVNDFHAQWVFRKPSGSSGYTIQNKYNNHYVGGTSARWELVVCCNKYFGIRNTSTQKYLAIEDGQVTFQDQDMTDRKQCWELCSGRATDTSGNDYDLIYMDDDLLEVMIPWVGDKQGDLKHYIEKRATKKPPKDKGGWQLPAAGLIKKPKFNDIRQLLQELIEQWEWDVVNEEREQIQTLVSIDEAEARRLLGRRPHPDIVAAYQRSRSSTLFRIDRQGYFNIAGDRYVNIQGQYGDDSYFHIALPVGVRFGREQIRRFLRDSLDRSTSVTITPTTCKPPSGGPDYNRDPDSDGDNSWIKWTIAVVGTSAIKHSEL
B2: C-Reactive Protein (Homo sapiens), P02741 (protein)
chain: MEKLLCFLVLTSLSHAFGQTDMSRKAFVFPKESDTSYVSLKAPLTKPLKAFTVCLHFYTELSSTRGYSIFSYATKRQDNEILIFWSKDIGYSFTVGGSEILFEVPEVTVAPVHICTSWESASGIVEFWVDGKPRVRKSLKKGYTVGAEASIILGQEQDSFGGNFEGSQSLVGDIGNVNMWDFVLSPDEINTIYLGGPFSPNVLNWRALKYEVQGEVFTKPQLWP

Legend:
Assay in all cases: glycan array binding signal (z-score within array); higher = stronger binding
Details in all cases: glycan notation: IUPAC condensed, linker removed
GlcNAc(b1-3)Gal(b1-4)Glc = biological target: GlcNAc(b1-3)Gal(b1-4)Glc
How it was run: (§1)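 Glycan array binding is given as a within-array Z-score, which can be read as non-binding when negative. The arrays, 3228 of them, came from the Consortium for Functional Glycomics database and were retained only where the protein sequence was available. Z-scores were averaged across arrays of the same protein sequence at different concentrations or buffers and across linkers.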

[1] = biological target: GlcNAc(b1-3)Gal(b1-4)GlcNAc(b1-3)Gal(b1-4)GlcNAc(b1-3)Gal(b1-4)GlcNAc(b1-2)Man(a1-3)[GlcNAc(b1-3)Gal(b1-4)GlcNAc(b1-3)Gal(b1-4)GlcNAc(b1-3)Gal(b1-4)GlcNAc(b1-2)Man(a1-6)]Man(b1-4)GlcNAc(b1-4)[Fuc(a1-6)]GlcNAc
How it was run: as §1

[2] = biological target: GlcNAc(b1-6)Gal(b1-4)GlcNAc
How it was run: as §1

Kdn(a2-3)Gal(b1-4)GlcNAc = biological target: Kdn(a2-3)Gal(b1-4)GlcNAc
How it was run: as §1

[3] = biological target: Neu5Ac(a2-3)Gal(b1-3)GlcNAc
How it was run: as §1

[4] = biological target: Neu5Ac(a2-3)Gal(b1-3)GlcNAc(b1-3)Gal(b1-4)GlcNAc
How it was run: as §1

[5] = biological target: Neu5Ac(a2-3)Gal(b1-3)[Fuc(a1-4)]GlcNAc
How it was run: as §1

[6] = biological target: Neu5Ac(a2-3)Gal(b1-4)GlcNAc(b1-2)Man
How it was run: as §1

[7] = biological target: Neu5Ac(a2-3)Gal(b1-4)GlcNAc(b1-3)Gal(b1-4)GlcNAc(b1-3)Gal(b1-4)GlcNAc(b1-2)Man(a1-3)[Neu5Ac(a2-3)Gal(b1-4)GlcNAc(b1-3)Gal(b1-4)GlcNAc(b1-3)Gal(b1-4)GlcNAc(b1-2)Man(a1-6)]GalNAc
How it was run: as §1

[8] = biological target: Neu5Ac(a2-3)Gal(b1-4)[Fuc(a1-3)]GlcNAc(b1-6)[Gal(b1-3)]GalNAc
How it was run: as §1

[9] = biological target: Neu5Ac(a2-3)Gal(b1-4)[Fuc(a1-3)]GlcNAc6S
How it was run: as §1

[10] = biological target: Neu5Ac(a2-6)Gal(b1-3)GlcNAc(b1-3)[Gal(b1-4)GlcNAc(b1-6)]Gal(b1-4)Glc
How it was run: as §1

[11] = biological target: Neu5Ac(a2-6)Gal(b1-4)GlcNAc(b1-2)Man(a1-3)[Neu5Ac(a2-6)Gal(b1-4)GlcNAc(b1-2)Man(a1-6)]Man(b1-4)GlcNAc(b1-4)GlcNAc
How it was run: as §1

[12] = biological target: Neu5Ac(a2-8)Neu5Ac(a2-3)[GalNAc(b1-4)]Gal(b1-4)Glc
How it was run: as §1

[13] = biological target: Neu5Ac(a2-8)Neu5Ac(a2-8)Neu5Ac
How it was run: as §1

[14] = biological target: Fuc(a1-3)[Gal3S(b1-4)]Glc
How it was run: as §1

[15] = biological target: Fuc(a1-3)[GalNAc(b1-4)]Gal(b1-4)GlcNAc
How it was run: as §1

Gal(a1-2)Gal = biological target: Gal(a1-2)Gal
How it was run: as §1

Gal(a1-4)Gal(b1-4)Gal = biological target: Gal(a1-4)Gal(b1-4)Gal
How it was run: as §1

Gal(b1-3)Gal = biological target: Gal(b1-3)Gal
How it was run: as §1

[16] = biological target: Gal(b1-3)GalNAc(b1-3)Gal(a1-4)Gal(b1-4)Glc
How it was run: as §1

[17] = biological target: Gal(b1-3)GlcNAc(b1-3)Gal(b1-3)GlcNAc
How it was run: as §1

[18] = biological target: Gal(b1-3)[Fuc(a1-4)]GlcNAc(b1-3)Gal(b1-4)GlcNAc
How it was run: as §1

[19] = biological target: Gal(b1-3)[Fuc(a1-4)]GlcNAc(b1-3)Gal(b1-4)[Fuc(a1-3)]GlcNAc
How it was run: as §1

[20] = biological target: Gal(b1-4)GalNAc(a1-3)[Fuc(a1-2)]Gal(b1-4)GlcNAc
How it was run: as §1

[21] = biological target: Gal(b1-4)GalNAc(b1-3)[Fuc(a1-2)]Gal(b1-4)GlcNAc
How it was run: as §1

Gal(b1-4)Glc6S = biological target: Gal(b1-4)Glc6S
How it was run: as §1

[22] = biological target: Gal(b1-4)GlcNAc(b1-3)Gal(b1-4)[Fuc(a1-3)]GlcNAc(b1-3)Gal(b1-4)[Fuc(a1-3)]GlcNAc
How it was run: as §1

Gal3S(b1-3)GalNAc = biological target: Gal3S(b1-3)GalNAc
How it was run: as §1

Gal3S(b1-4)GlcNAc6S = biological target: Gal3S(b1-4)GlcNAc6S
How it was run: as §1

Gal4S6S(b1-4)GlcNAc = biological target: Gal4S6S(b1-4)GlcNAc
How it was run: as §1

GlcA(b1-6)Gal = biological target: GlcA(b1-6)Gal
How it was run: as §1

[23] = biological target: GlcNAc(b1-3)Gal(b1-3)GalNAc
How it was run: as §1

[24] = biological target: GlcNAc(b1-4)GlcNAc(b1-4)GlcNAc
How it was run: as §1

Kdn(a2-3)Gal(b1-3)GlcNAc = biological target: Kdn(a2-3)Gal(b1-3)GlcNAc
How it was run: as §1

[25] = biological target: Man(a1-2)Man(a1-2)Man(a1-3)[Man(a1-2)Man(a1-3)[Man(a1-2)Man(a1-6)]Man(a1-6)]Man(b1-4)GlcNAc(b1-4)GlcNAc
How it was run: as §1

[26] = biological target: Neu5Ac(a2-3)Gal(b1-4)GlcNAc(b1-3)Gal(b1-4)GlcNAc
How it was run: as §1

[27] = biological target: Neu5Ac(a2-3)Gal(b1-4)GlcNAc(b1-6)[Gal(b1-3)]GalNAc
How it was run: as §1

[28] = biological target: Neu5Ac(a2-3)Gal6S(b1-4)[Fuc(a1-3)]GlcNAc
How it was run: as §1

[29] = biological target: Neu5Ac(a2-8)Neu5Ac(a2-8)Neu5Ac(a2-8)Neu5Ac(a2-3)[GalNAc(b1-4)]Gal(b1-4)Glc
How it was run: as §1

Row | Binder | glycan array binding signal (z-score) (GlcNAc(b1-3)Gal(b1-4)Glc) | glycan array binding signal (z-score) [1] | glycan array binding signal (z-score) [2] | glycan array binding signal (z-score) (Kdn(a2-3)Gal(b1-4)GlcNAc) | glycan array binding signal (z-score) [3] | glycan array binding signal (z-score) [4] | glycan array binding signal (z-score) [5] | glycan array binding signal (z-score) [6] | glycan array binding signal (z-score) [7] | glycan array binding signal (z-score) [8] | glycan array binding signal (z-score) [9] | glycan array binding signal (z-score) [10] | glycan array binding signal (z-score) [11] | glycan array binding signal (z-score) [12] | glycan array binding signal (z-score) [13] | glycan array binding signal (z-score) [14] | glycan array binding signal (z-score) [15] | glycan array binding signal (z-score) (Gal(a1-2)Gal) | glycan array binding signal (z-score) (Gal(a1-4)Gal(b1-4)Gal) | glycan array binding signal (z-score) (Gal(b1-3)Gal) | glycan array binding signal (z-score) [16] | glycan array binding signal (z-score) [17] | glycan array binding signal (z-score) [18] | glycan array binding signal (z-score) [19] | glycan array binding signal (z-score) [20] | glycan array binding signal (z-score) [21] | glycan array binding signal (z-score) (Gal(b1-4)Glc6S) | glycan array binding signal (z-score) [22] | glycan array binding signal (z-score) (Gal3S(b1-3)GalNAc) | glycan array binding signal (z-score) (Gal3S(b1-4)GlcNAc6S) | glycan array binding signal (z-score) (Gal4S6S(b1-4)GlcNAc) | glycan array binding signal (z-score) (GlcA(b1-6)Gal) | glycan array binding signal (z-score) [23] | glycan array binding signal (z-score) [24] | glycan array binding signal (z-score) (Kdn(a2-3)Gal(b1-3)GlcNAc) | glycan array binding signal (z-score) [25] | glycan array binding signal (z-score) [26] | glycan array binding signal (z-score) [27] | glycan array binding signal (z-score) [28] | glycan array binding signal (z-score) [29]
1 | B1 | -0.371 | -0.141 | 3.18 | -0.466 | -0.452 | -0.476 | -0.473 | -0.331 | -0.417 | -0.37 | -0.468 | 0.306 | -0.326 | -0.233 | -0.448 | – | – | – | – | – | – | – | – | – | – | – | – | – | – | – | – | – | – | – | – | – | – | – | – | –
2 | B2 | – | – | – | – | – | – | – | – | – | – | – | – | – | – | – | 0.735 | -0.478 | -0.469 | -0.603 | -0.554 | -0.576 | 1.62 | -0.4 | -0.468 | -0.454 | -0.521 | 0.381 | 0.095 | 0.199 | 1.48 | 2.24 | -0.49 | -0.505 | 1.94 | -0.402 | -0.496 | -0.055 | 1.51 | 0.578 | 0.158
